In the library only some 11% were active in any assay of this set; here they are far more common.
IMPase inh: cell-permeable inhibitors of inositol monophosphatase (IMPase); P97697; CHO-M1 cells, IP1 accumulation, HTRF TR-FRET ratio; inhibition (IP1 accumulation), % at 46.1 µM; 120,000 tested, under 10 active; AID 901; active = well fitted curve in the direction sought with a large enough effect in the signal ratio, not every such curve was filed as active; inconclusive = small, poorly fitted or top-dose-only effect, or a change in a side signal; inactive = no such curve, though single readings can be large or run the other way; the % refers to the signal ratio;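 also: cells stimulated with carbachol in lithium chloride buffer; plate controls were DMSO basal wells for no effect and reference inhibitor wells for full effect; higher means more IMPase inhibition seen as more IP1 and lower FRET ratio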
Target sequence (P97697 whole entry, looked up): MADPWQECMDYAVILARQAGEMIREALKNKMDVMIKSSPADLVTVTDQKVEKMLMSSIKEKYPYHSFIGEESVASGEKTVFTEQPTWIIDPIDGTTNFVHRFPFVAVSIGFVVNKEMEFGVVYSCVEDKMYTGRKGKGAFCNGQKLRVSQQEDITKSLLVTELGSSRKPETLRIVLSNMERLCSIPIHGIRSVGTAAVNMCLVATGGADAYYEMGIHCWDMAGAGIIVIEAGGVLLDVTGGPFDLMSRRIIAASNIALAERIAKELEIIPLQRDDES
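CHO-M1 cells (CHO stably expressing M1 receptor), compound up to 46 uM final, stimulated with carbachol (50 uM as added) in buffer with 50mM LiCl, pH 7.4, 30 min at 37C. Cytosolic IP1 read by TR-FRET; AC50 from Hill fits.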
PNC assembly inh: blocks assembly of the perinucleolar compartment; PC3M PTB-GFP, PNC prevalence imaging, 16 h; stronger effect = lower value; activity change (PNC), negative = inhibition, % at 10 µM; 3.1% of 140,000 active; AID 2417;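 active = readout at or below -70, meaning at least 70% loss of cells showing the perinucleolar compartment, a nuclear body marking cancer cells; inconclusive = readout between -30 and a set limit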;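 also: plate controls were DMSO wells for no effect and camptothecin positive control wells for full effect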
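Read-out is percentage of cells bearing a perinucleolar compartment, from automated 20x imaging of fixed, Hoechst-stained PC3M PTB-GFP cells. Cells were seeded 4 h, then exposed 16 h to compound (23 nl of library stock) in duplicate plates.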
ALOX12 inhib: blocks human 12-lipoxygenase activity; Potency, µM (top dose mostly 57.1 µM), inactives show at the highest dose activity change, negative = inhibition, actives largely listed as inhibitors; 0.12% of 150,000 active; P18054; purified 12-hLO, xylenol orange hydroperoxide absorbance; also: potency is read from the fitted curve at half-maximal effect; nearly all actives have a fitted effect of over 55% in size
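Purified human 12hLO (150 nM), preincubated 15 min with compound, then 40 uM arachidonic acid for 30 min, room temperature, Hepes pH 7.0 with 0.01% Triton X-100. Hydroperoxide detected by ferrous iron/xylenol orange; 573/405 nm absorbance ratio gives reaction progress.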
HPGD inh: blocks human HPGD enzyme activity; P15428; purified HPGD, NADH fluorescence kinetic, PGE2 substrate; Potency, µM, inactives show at the highest dose activity change, negative = inhibition, most hits filed as inhibitors; 4.3% of 150,000 active; active = well fitted inhibition curve with a large enough effect, not every such curve was filed as active; inconclusive = small, poorly fitted or top-dose-only effect, or another doubt; inactive = no such curve, though single readings can be large or run the other way; also: potency is read from the fitted curve at half-maximal effect
Target sequence (P15428 whole entry, looked up): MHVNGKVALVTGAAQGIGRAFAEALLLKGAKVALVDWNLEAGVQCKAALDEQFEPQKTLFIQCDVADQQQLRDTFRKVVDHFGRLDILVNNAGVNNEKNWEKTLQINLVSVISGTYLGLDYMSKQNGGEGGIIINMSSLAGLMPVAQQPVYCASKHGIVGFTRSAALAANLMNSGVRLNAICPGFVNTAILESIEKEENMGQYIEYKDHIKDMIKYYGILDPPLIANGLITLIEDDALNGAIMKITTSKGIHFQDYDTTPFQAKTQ
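NADH formation kinetics: reaction with 30 uM PGE2 and 1 mM NAD+ (final), 20 nM enzyme, Tris-HCl pH 8 with Tween 20, after 15 min compound preincubation at room temperature. Fluorescence change, last versus first of five reads.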
ALDH1A1 inh: inhibitors of human aldehyde dehydrogenase 1A1; P00352; Purified ALDH1A1, NADH fluorescence, propionaldehyde substrate; Potency, µM (doses to about 75.3 µM), for inactives: top-dose activity, negative = inhibition, hits mostly inhibitors; 7.3% of 220,000 active; active = well fitted inhibition curve with a large enough effect, not every such curve was filed as active; inconclusive = small, poorly fitted or top-dose-only effect, or another doubt; inactive = no such curve, though single readings can be large or run the other way;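 also: potency is read from the fitted curve at half-maximal effect; plate controls were no enzyme wells and a reference inhibitor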
IMPase Li cell: membrane-permeable IMPase blocker, potentiated with lithium. CHO-M1 cells, IP1 TR-FRET (IP-One), carbachol + lithium. Potency, µM (titrated, usually from 59.4 µM), for the others: at the highest dose activity, negative = IMPase inhibition, usual class: inhibitors. 0.35% of 210,000 active. AID 1457;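 also: IP1 builds up when IMPase is blocked and the TR-FRET signal falls; potency is read from the fitted curve at half-maximal effect; plate controls were basal vehicle for no effect and high inhibitor control for full effect; nearly all actives have a fitted effect of over 50% in size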
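CHO cells stably expressing M1 receptor (2000/well, cultured 16–30 h) treated 30 min at 37C with compound plus low lithium. Cytosolic IP1 by TR-FRET (665/620 ratio and 620 channel) after 10 min lysis; AC50 by Hill fit.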
Active calls of the source: *; [ ] = dose if it differs, or a comment. Unless noted, calls follow the shape of the dose curve; as a rule, active = well fitted curve in the direction sought with a large enough effect; inconclusive = small, poorly fitted or top-dose-only effect, or another doubt; inactive = no such curve, though single readings can be large; an effect the other way counts as inactive or inconclusive. Unless noted, % is scaled to controls: 0 for no effect and ±100 for the full control effect.

Screening O=C1[C@H]2[C@H]3[C@H](O)[C@H](O)C/C(=N/OCc4ccccc4)[C@@H]3CC[C@@H]2C(=O)N1Cc1ccccc1 returned ALDH1A1 inh 14.9%[13.5 µM].
`O=C(CSc1nnc(-c2cccnc2)n1-c1ccc(SC(F)F)cc1)N1CCCc2ccccc21` gave PNC assembly inh 27.7, ALOX12 inhib 2.0%, HPGD inh -2.0%, ALDH1A1 inh 20µM* and IMPase Li cell 10.1%.
`O=C(NCCSc1ccccc1)c1ccccc1Cl` gave PNC assembly inh 31.5, ALOX12 inhib -0.6%, HPGD inh 12.6µM*, ALDH1A1 inh -6.5% and IMPase Li cell -1.0%.
Screening COc1ccc(CNC(=S)NC(C)CCc2ccccc2)cc1 (stereo unspecified) returned ALDH1A1 inh 6.31µM* and IMPase Li cell 10.4%.
`O=C(CSc1ncnc2sc3c(c12)CCCC3)c1ccco1` gave IMPase inh 5.2, PNC assembly inh inconclusive, ALOX12 inhib -29.3%, HPGD inh inconclusive, ALDH1A1 inh 22.4µM* and IMPase Li cell -6.3%[38.3 µM].
`CCN(CC)S(=O)(=O)c1ccc(NC(=O)CSc2cccc[n+]2[O-])cc1` gave IMPase inh -1.3, PNC assembly inh 14.5, ALOX12 inhib -1.3%, HPGD inh -11.8%, ALDH1A1 inh 22.4µM* and IMPase Li cell 22.4%[38.3 µM].
Cc1cccc(CN2CCN(C(=O)CCl)CC2)c1 was read as IMPase inh 0.2, PNC assembly inh 33.5, ALOX12 inhib -0.9% and ALDH1A1 inh 0.316µM*.
Screening Clc1cccc(N/N=C/c2ccc(N3CCOCC3)cc2)c1 returned IMPase inh 10.3, PNC assembly inh 19.3, ALOX12 inhib inconclusive, HPGD inh inconclusive, ALDH1A1 inh inconclusive and IMPase Li cell 3.0%[38.3 µM].
CN(C)S(=O)(=O)c1cccc(NC(=O)c2ccc(Sc3nncn3C)c([N+](=O)[O-])c2)c1 was read as ALDH1A1 inh 0.562µM* and IMPase Li cell 7.7%.
CC(NC(=O)c1ccc(N(C)C)cc1)C(c1cccs1)N1CCN(C)CC1 (stereo unspecified) was read as IMPase inh 16.7, PNC assembly inh inconclusive, ALOX12 inhib 2.4%, HPGD inh 2.1%, ALDH1A1 inh 3.5% and IMPase Li cell 23.9%[38.3 µM].
`CCOC(=O)C1=C(C)OC(N)=C(C#N)C1c1ccc(O)c(OC)c1` (stereo unspecified) gave IMPase inh 8.0, PNC assembly inh 16.3, ALOX12 inhib -5.1%, HPGD inh -13.6%, ALDH1A1 inh 8.4% and IMPase Li cell -0.9%[38.3 µM].
CC(C)Cn1cnc2c(SCc3ccc(Cl)cc3Cl)nc(N)nc21 was read as ALOX12 inhib 0.3%[11.4 µM], HPGD inh -8.2%, ALDH1A1 inh -3.4%[13.5 µM] and IMPase Li cell -2.2%.
COc1ccc2c(c1OC)C(=O)OC2CC(=O)c1ccc(O)cc1 (stereo unspecified) was read as IMPase inh 6.8, PNC assembly inh inconclusive, ALOX12 inhib -10.3%, HPGD inh 25.1µM*, ALDH1A1 inh 28.2µM* and IMPase Li cell -8.8%[38.3 µM].
For O=C(CSc1ncn(-c2ccccc2)n1)Nc1ccc2c(c1)OCCO2 the results were IMPase inh 6.6, PNC assembly inh -86.1*, ALOX12 inhib -1.6%, HPGD inh -12.1%, ALDH1A1 inh inconclusive and IMPase Li cell -0.3%[38.3 µM].
Screening OCC1OC(c2ccccc2)C=CC1Oc1ccc(C2CCCC2)cc1 (stereo unspecified) returned ALDH1A1 inh 1.5%[13.5 µM].
For CCCCCCCCCCCCCCCC(=O)N[C@H](CN1CCOCC1)[C@H](O)c1ccccc1 the results were ALOX12 inhib 3.4%, HPGD inh -27.9%, ALDH1A1 inh -6.1% and IMPase Li cell 7.4%.
COC(=O)c1ccc(NC(=O)c2cccc(OC)c2)cc1 was read as IMPase inh 3.0, PNC assembly inh 8.7, ALOX12 inhib -24.5%, HPGD inh 28.2µM*, ALDH1A1 inh inconclusive and IMPase Li cell 20.3%[38.3 µM].
